“And” between values parts separate entries of the source, which are not always exact repeats. Identical values can stand only once. Out of some 5,500 compounds screened, about 2,000 (36%) were called active. Not shown: some 18% with an inconclusive outcome. Cut-off read from the data, not from the text of the source: active = normalized growth mostly below about 0.91 (no sharp cut-off); inconclusive = no clear call, values can overlap the other calls; inactive = mostly above about 0.92. The list shows a part of the results.
Assay: chemical genetic growth profiling, strain panel (AID 1159580);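 note: tested at 20 µM; growth read once vehicle control cultures reached saturation at 30 °C; 1 = growth at the plate median or of vehicle wells; lower values mean less growth of the strain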
Conditions: growth OD
[1] = S. cerevisiae deletion strains, locus YAR019C, strain CDC15, hits give low values
[2] = S. cerevisiae deletion strains, locus YBL105C, strain PKC1, hits give low values
[3] = S. cerevisiae deletion strains, locus YBR135W, strain CKS1, hits give low values
[4] = S. cerevisiae deletion strains, locus YBR136W, strain MEC1, hits give low values
[5] = S. cerevisiae deletion strains, locus YBR160W, strain CDC28, hits give low values
[6] = S. cerevisiae deletion strains, locus YDL017W, strain CDC7, hits give low values
[7] = S. cerevisiae deletion strains, locus YDL028C, strain MPS1, hits give low values
[8] = S. cerevisiae deletion strains, locus YDL101C, strain DUN1, hits give low values
[9] = S. cerevisiae deletion strains, locus YDL108W, strain KIN28, hits give low values
[10] = S. cerevisiae deletion strains, locus YDL132W, strain cdc53, hits give low values
[11] = S. cerevisiae deletion strains, locus YDL214C, strain PRR2, hits give low values
[12] = S. cerevisiae deletion strains, locus YDR052C, strain DBF4, hits give low values
[13] = S. cerevisiae deletion strains, locus YDR054C, strain cdc34, hits give low values
[14] = S. cerevisiae deletion strains, locus YDR477W, strain SNF1, hits give low values
[15] = S. cerevisiae deletion strains, locus YER123W, strain YCK3, hits give low values
[16] = S. cerevisiae deletion strains, locus YER133W, strain GLC7, hits give low values
[17] = S. cerevisiae deletion strains, locus YFL009W, strain cdc4, hits give low values
[18] = S. cerevisiae deletion strains, locus YFL029C, strain CAK1, hits give low values
[19] = S. cerevisiae deletion strains, locus YFR003C, strain YPI1, hits give low values
[20] = S. cerevisiae deletion strains, locus YFR019W, strain FAB1, hits give low values
[21] = S. cerevisiae deletion strains, locus YFR028C, strain CDC14, hits give low values
[22] = S. cerevisiae deletion strains, locus YGR040W, strain KSS1, hits give low values
[23] = S. cerevisiae deletion strains, locus YGR052W, strain FMP48, hits give low values
[24] = S. cerevisiae deletion strains, locus YGR092W, strain DBF2, hits give low values
[25] = S. cerevisiae deletion strains, locus YHR030C, strain SLT2, hits give low values
[26] = S. cerevisiae deletion strains, locus YHR079C, strain IRE1, hits give low values
[27] = S. cerevisiae deletion strains, locus YHR082C, strain KSP1, hits give low values
[28] = S. cerevisiae deletion strains, locus YHR205W, strain SCH9, hits give low values
[29] = S. cerevisiae deletion strains, locus YIL147C, strain SLN1, hits give low values
[30] = S. cerevisiae deletion strains, locus YJL095W, strain BCK1, hits give low values
[31] = S. cerevisiae deletion strains, locus YJL128C, strain PBS2, hits give low values
[32] = S. cerevisiae deletion strains, locus YJL157C, strain FAR1, hits give low values
[33] = S. cerevisiae deletion strains, locus YJR016C, strain ILV3, hits give low values
[34] = S. cerevisiae deletion strains, locus YJR066W, strain TOR1 (second series), hits give low values
[35] = S. cerevisiae deletion strains, locus YJR066W, strain TOR1, hits give low values
[36] = S. cerevisiae deletion strains, locus YKL048C, strain ELM1, hits give low values
[37] = S. cerevisiae deletion strains, locus YKL067W, strain YNK1, hits give low values
[38] = S. cerevisiae deletion strains, locus YKL101W, strain HSL1, hits give low values
[39] = S. cerevisiae deletion strains, locus YKL193C, strain SDS22, hits give low values
[40] = S. cerevisiae deletion strains, locus YKL203C, strain TOR2, hits give low values
[41] = S. cerevisiae deletion strains, locus YLR113W, strain HOG1, hits give low values
[42] = S. cerevisiae deletion strains, locus YLR133W, strain CKI1, hits give low values
[43] = S. cerevisiae deletion strains, locus YLR403W, strain SFP1, hits give low values
[44] = S. cerevisiae deletion strains, locus YML070W, strain DAK1, hits give low values
[45] = S. cerevisiae deletion strains, locus YMR001C, strain CDC5, hits give low values
[46] = S. cerevisiae deletion strains, locus YMR205C, strain PFK2 (second series), hits give low values
[47] = S. cerevisiae deletion strains, locus YMR277W, strain FCP1, hits give low values
[48] = S. cerevisiae deletion strains, locus YNL006W, strain LST8, hits give low values
[49] = S. cerevisiae deletion strains, locus YNL020C, strain ARK1, hits give low values
[50] = S. cerevisiae deletion strains, locus YNL161W, strain CBK1, hits give low values
[51] = S. cerevisiae deletion strains, locus YNL183C, strain NPR1, hits give low values
[52] = S. cerevisiae deletion strains, locus YNL207W, strain RIO2, hits give low values
[53] = S. cerevisiae deletion strains, locus YNL222W, strain SSU72, hits give low values
[54] = S. cerevisiae deletion strains, locus YNL307C, strain MCK1 (second series), hits give low values
[55] = S. cerevisiae deletion strains, locus YOL078W, strain AVO1, hits give low values
[56] = S. cerevisiae deletion strains, locus YOL136C, strain PFK27, hits give low values
[57] = S. cerevisiae deletion strains, locus YOR061W, strain CKA2, hits give low values
[58] = S. cerevisiae deletion strains, locus YOR119C, strain RIO1, hits give low values
[59] = S. cerevisiae deletion strains, locus YOR231W, strain MKK1, hits give low values
[60] = S. cerevisiae deletion strains, locus YOR329C, strain SCD5, hits give low values
[61] = S. cerevisiae deletion strains, locus YPL031C, strain PHO85, hits give low values
[62] = S. cerevisiae deletion strains, locus YPL153C, strain RAD53, hits give low values
[63] = S. cerevisiae deletion strains, locus YPL204W, strain HRR25, hits give low values
[64] = S. cerevisiae deletion strains, locus YPL209C, strain IPL1, hits give low values
[65] = S. cerevisiae deletion strains, locus YPL256C, strain CLN2, hits give low values
[66] = S. cerevisiae deletion strains, locus YPR025C, strain CCL1, hits give low values
[67] = S. cerevisiae deletion strains, locus YPR106W, strain ISR1, hits give low values
[68] = S. cerevisiae deletion strains, locus YPR111W, strain DBF20, hits give low values
[69] = S. cerevisiae deletion strains, strain NNK1, hits give low values
[70] = S. cerevisiae deletion strains, strain TSCII, hits give low values

Measured: normalized growth

O=[N+]([O-])/C=C/c1ccsc1
active: S. cerevisiae deletion strains, locus YAL013W, strain DEP1, hits give low values 0.0965 | [1] 0.0973 | [2] 0.088 | [3] 0.0811 | [4] 0.0958 | [5] 0.0863 | S. cerevisiae deletion strains, locus YBR229C, strain ROT2, hits give low values 0.0538 | S. cerevisiae deletion strains, locus YCL061C, strain MRC1, hits give low values 0.0534 | [6] 0.0862 | [7] 0.108 | [8] 0.0979 and 0.0659 | [9] 0.1 | [10] 0.0899 | [11] 0.0917 | [12] 0.0918 | [13] 0.0966 | S. cerevisiae deletion strains, locus YDR150W, strain NUM1, hits give low values 0.319 | S. cerevisiae deletion strains, locus YDR226W, strain ADK1, hits give low values 0.377 | [14] 0.0976 | S. cerevisiae deletion strains, locus YEL061C, strain CIN8, hits give low values 0.0749 | [15] 0.0988 | [16] 0.0944 | [17] 0.09 | [18] 0.0924 | [19] 0.126 | [20] 0.0932 | [21] 0.0832 | [22] 0.102 | [23] 0.105 | S. cerevisiae deletion strains, locus YGR078C, strain PAC10, hits give low values 0.0512 | [24] 0.101 | [25] 0.086 and 0.114 | [26] 0.115 | [27] 0.122 | S. cerevisiae deletion strains, locus YHR087W, strain rtc3, hits give low values 0.0574 | [28] 0.014 | [29] 0.266 | [30] 0.104 | [31] 0.0942 | [32] 0.0861 | S. cerevisiae deletion strains, locus YJL187C, strain SWE1, hits give low values 0.0512 | [33] 0.0858 | S. cerevisiae deletion strains, locus YJR043C, strain POL32, hits give low values 0.0674 | [34] 0.0922 | [35] 0.121 | S. cerevisiae deletion strains, locus YJR075W, strain HOC1, hits give low values 0.072 | [36] 0.109 | [37] 0.0882 | [38] 0.0953 | S. cerevisiae deletion strains, locus YKL190W, strain CNB1, hits give low values 0.0559 | [39] 0.0818 | [40] 0.102 | S. cerevisiae deletion strains, locus YLR039C, strain RIC1, hits give low values 0.0823 | S. cerevisiae deletion strains, locus YLR058C, strain SHM2 (second series), hits give low values 0.0499 | S. cerevisiae deletion strains, locus YLR085C, strain ARP6, hits give low values 0.0726 | [41] 0.133 | [42] 0.107 | S. cerevisiae deletion strains, locus YLR262C, strain YPT6, hits give low values 0.074 | [43] 0.0115 | [44] 0.0892 | S. cerevisiae deletion strains, locus YML094W, strain GIM5, hits give low values 0.0766 | [45] 0.0846 | [46] 0.0874 | S. cerevisiae deletion strains, locus YMR219W, strain ESC1, hits give low values 0.0511 | S. cerevisiae deletion strains, locus YMR263W, strain SAP30, hits give low values 0.0973 | [47] 0.0872 | [48] 0.0854 | [49] 0.0962 | S. cerevisiae deletion strains, locus YNL153C, strain GIM3, hits give low values 0.0541 | [50] 0.0827 | [51] 0.113 | [52] 0.0963 | [53] 0.0831 | S. cerevisiae deletion strains, locus YNL298W, strain CLA4 (second series), hits give low values 0.0744 | [54] 0.106 | S. cerevisiae deletion strains, locus YNL322C, strain KRE1, hits give low values 0.238 | S. cerevisiae deletion strains, locus YNR030W, strain Alg12, hits give low values 0.0788 | [55] 0.0843 | [56] 0.0965 | [57] 0.0882 | [58] 0.112 | [59] 0.109 | [60] 0.0876 | [61] 0.0965 | S. cerevisiae deletion strains, locus YPL055C, strain LGE1, hits give low values 0.254 | [62] 0.0949 | [63] 0.0984 | [64] 0.0842 | S. cerevisiae deletion strains, locus YPL241C, strain CIN2, hits give low values 0.106 | [65] 0.133 | [66] 0.0831 | [67] 0.0863 | [68] 0.0864 | S. cerevisiae deletion strains, locus YPR135W, strain CTF4, hits give low values 0.212 | [69] 0.0961 | [70] 0.0894 | S. cerevisiae strains, strain wild type, hits give low values 0.0538

C=CCOc1ccc(/C=C/[N+](=O)[O-])cc1
active: [1] 0.0985 | [2] 0.0881 | [3] 0.0822 | [4] 0.095 | [5] 0.0851 | [6] 0.0853 | [7] 0.0971 | [8] 0.108 | [9] 0.1 | [10] 0.0933 | [11] 0.0888 | [12] 0.0837 | [13] 0.0953 | [14] 0.104 | [15] 0.105 | [16] 0.096 | [17] 0.0895 | [18] 0.094 | [19] 0.0875 | [20] 0.0967 | [21] 0.0822 | [22] 0.0972 | [23] 0.116 | [24] 0.106 | [25] 0.12 | [26] 0.118 | [27] 0.124 | [28] 0.00436 | [29] 0.116 | [30] 0.124 | [31] 0.154 | [32] 0.0842 | [33] 0.0828 | [34] 0.0922 | [35] 0.118 | [36] 0.107 | [37] 0.0924 | [38] 0.0997 | [39] 0.0826 | [40] 0.104 | [41] 0.147 | [42] 0.102 | [43] -0.00907 | [44] 0.0908 | [45] 0.0861 | [46] 0.095 | [47] 0.0876 | [48] 0.0846 | [49] 0.0937 | [50] 0.0814 | [51] 0.127 | [52] 0.0904 | [53] 0.0824 | [54] 0.102 | [55] 0.083 | [56] 0.0949 | [57] 0.0943 | [58] 0.112 | [59] 0.109 | [60] 0.0843 | [61] 0.102 | [62] 0.0983 | [63] 0.0984 | [64] 0.0828 | [65] 0.134 | [66] 0.0851 | [67] 0.0928 | [68] 0.154 | [69] 0.1 | [70] 0.0928
